This is a sample that favours compounds with a hit; in the whole collection about 1.9% have one here.
VLA-4 antagonist = inhibitors of LDV-FITC binding to Mn2+-activated VLA-4, primary screen, Jurkat cells. Integrin alpha-4 (Homo sapiens), P13612. LDV-FITC binding with Mn2+, flow cytometry; 100% = Mn2+-driven binding gain fully reversed. inhibition, % at 10 µM (by protocol). actives 0.2% (n = 24,000);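 active = inhibition above 50%; inconclusive = compound itself fluorescent, judged against control cell fluorescence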;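 note: 0% = Mn2+ stimulated cells lacking compound and 100% = ligand binding without Mn2+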
Jurkat autofluor = compound autofluorescence on Jurkat cells, primary screen, artefact control for VLA-4 allosteric ligand project, cell-based, flow cytometry | active compounds read high; 1 = vehicle-only cell background | actives 0.61% (n = 24,000) | fluorescence ratio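 (tested at 10 µM compound in the well)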 | AID 576, 2007;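 active = fluorescence ratio above 2.44, which is 1 plus 3 SD of all ratios; inconclusive = signal too bright to measure linearly, ratio around 10 or more; inactive = fluorescence ratio below 2.44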;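 note: green fluorescence of cells measured with 488 nm excitation and 530 nm emission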
FPR binder = human FPR ligands by binding competition, primary screen, cell-based, FPRL1 counter-screen, flow cytometry | fMet-Leu-Phe receptor (Homo sapiens), P21462 | FPR-expressing cells, fluorescent ligand binding | inhibition, % (concentration not given with the values) | actives 0.74% (n = 24,000) | AID 440, 2006;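 note: 0% = buffer wells and 100% = receptor blocker peptide wells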
VLA-4 allo ag = enhancers of LDV-FITC binding to VLA-4 integrin, primary screen, Jurkat cells, flow cytometry; Integrin alpha-4 (Homo sapiens), P13612; activation, % at 10 µM (by protocol); 24,000 tested, under 10 active; AID 528, 2006;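 active = fluorescent ligand binding to cells raised by more than 40% of the manganese-induced maximum; inconclusive = compound's own fluorescence above 85% of the ligand control signal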;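 note: 0% = ligand binding without compound and 100% = manganese-stimulated maximal binding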
Proteasome disasm = inhibitors of ATP-driven 26S proteasome dissociation, primary screen, biochemical, bead-based flow cytometry, GFP-tagged proteasome. anti-FLAG beads, GFP-proteasome disassembly. inhibition of disassembly, % (no concentration beside the values). actives 0.2% (n = 24,000). AID 751, 2007;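 active = inhibition of disassembly above about 33%, limit read from the data; inconclusive = likely self-fluorescent, control bead median signal at least 40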;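 note: plate controls were ATP control with full disassembly for no effect and ATP-gamma-S intact proteasomes for full effect; higher percent means more bead fluorescence retained so stronger block of disassembly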
FPRL1 binder = human FPRL1 ligands by binding competition, primary screen, cell-based, FPR counter-screen, flow cytometry; N-formyl peptide receptor 2 (Homo sapiens), P25090; FPRL1-expressing cells, fluorescent ligand binding inhibition; inhibition, % (test concentration not listed); actives 0.3% (n = 24,000); AID 441, 2006;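 note: 0% = buffer alone and 100% = receptor blocker peptide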
Target sequence (P25090 whole entry, looked up): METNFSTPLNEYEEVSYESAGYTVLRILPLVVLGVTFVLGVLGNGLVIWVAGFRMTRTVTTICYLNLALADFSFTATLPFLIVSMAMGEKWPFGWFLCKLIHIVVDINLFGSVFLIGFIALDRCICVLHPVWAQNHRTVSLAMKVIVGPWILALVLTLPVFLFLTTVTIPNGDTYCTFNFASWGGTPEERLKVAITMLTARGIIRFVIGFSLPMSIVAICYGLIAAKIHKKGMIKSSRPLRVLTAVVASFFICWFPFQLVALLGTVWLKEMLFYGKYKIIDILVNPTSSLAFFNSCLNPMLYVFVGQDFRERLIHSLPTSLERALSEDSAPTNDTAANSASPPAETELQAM
The depositor's hits bear a star; ? = inconclusive; . = no result given. Cut-off read from the data, not from the text of the source, unless noted: active = inhibition above about 30%; inconclusive = no clear call, values can overlap the other calls; inactive = below that.

SMILES	VLA-4 antagonist	Jurkat autofluor	FPR binder	VLA-4 allo ag	Proteasome disasm	FPRL1 binder
COCCn1c(=S)[nH]c2ccc(N(C)C)cc2c1=O	?	1.1	16	?	-3	-1
Cc1cccc(-c2c3c(=O)n(C)c(=O)n(C)c3cn2-c2ccc(O)cc2)c1	12	1.1	-4	-8	0	-1
S=C(c1ccc(N2CCOCC2)cc1)N1CCCCC1	-10	1	-10	8	0	2
CCCN1Cc2cccc(C(=O)Nc3ccc(CN4CCCC4)cc3)c2C1=O	-2	1	0	1	102*	-5
Nc1cc(C(=O)O)ccc1Nc1ccccc1	6	1	-2	0	-1	0
COc1cc(C2/C(=C(\O)c3ccc4c(c3)CC(C)O4)C(=O)C(=O)N2CCCn2ccnc2)ccc1O (centres undefined)	.	.	44*	.	.	33*
COc1ccccc1CNC(=O)c1ccc(NS(=O)(=O)c2c(C)noc2C)cc1	-7	1	0	-7	-2	4
Cc1cccn2c(=O)c3cc(C#N)c(=NC(=O)c4ccncc4)n(Cc4ccco4)c3nc12	?	4.1*	10	?	-1	9
CCOc1ccc(-n2c(=S)sc3c(=O)[nH]c(SCC(=O)NCc4ccco4)nc32)cc1	-17	1.1	1	7	1	-4
O=C1c2ccccc2C(=O)N1Cc1nc2ccccc2c(=O)n1CCN1CCOCC1	8	0.97	5	-2	2	-1
COC(=O)C1(S(=O)(=O)c2cccc3nsnc23)CC1	-2	1.2	33*	-2	3	84*
CCCc1cc(=O)n2[nH]c(C)c(-c3ccccc3)c2n1	.	.	35*	.	.	29
COc1cc(OC)cc(C(=O)NCCN2CCOCC2)c1	22	1	0	3	-3	3
COC(=O)c1ccc2c(c1)NC(=O)C(N1CCCC1)S2 (centres undefined)	?	5*	-17	?	20	-12
CCOC(=O)C1CCN(CC(O)COc2ccc(C(C)=O)cc2)CC1 (centres undefined)	-23	0.99	35*	2	1	27
CN1C2C=C3C(C#N)=C(N)C(C#N)(C#N)[C@@H](c4ccc(Cl)cc4)[C@@H]3C1CC2 (some centres undefined)	?	1.2	-3	2	-1	1
CC(C)NS(=O)(=O)c1cccc2nsnc12	-10	1.1	3	-3	1	-4
COc1cccc(OC)c1/C(O)=C(\C#N)c1nc2ccccc2[nH]1	-21	1.2	32*	0	1	12
Cc1cc(C)cc(-n2nnc(C(=O)NCc3ccccc3Cl)c2N)c1	?	2.8*	-1	?	0	8
Cc1c(O)c(CN2CCCC(C)C2)cc2c3c(c(=O)oc12)CCC3 (centres undefined)	-22	1	2	-8	-2	0
Cc1cc(C)cc(-n2cc3c(=O)n(C)c(=O)n(C)c3c2)c1	-13	1	32*	-5	0	24
COc1ccc(C2/C(=C(/O)c3ccc4c(c3)CC(C)O4)C(=O)C(=O)N2CCN2CCOCC2)cc1 (centres undefined)	.	.	2	.	.	0
O=C1CCCC(O)=C1C(C#Cc1ccccc1)C1=C(O)CCCC1=O	3	1.2	47*	-1	0	4
N[C@@H](Cc1ccc(O)c(I)c1)C(=O)O	-8	1	51*	0	0	-3
COc1cccc(CNC(=O)Cn2cc3c(n2)CCCC3)c1	-20	1.1	40*	-1	-2	30
SMILES	VLA-4 antagonist	Jurkat autofluor	FPR binder	VLA-4 allo ag	Proteasome disasm	FPRL1 binder
Cc1ccc(Cl)cc1N1CCN(C(=O)c2cc3c(=O)n(C)c4ccccc4c3n2C)CC1	5	1.1	-2	6	-1	-7
CN(C)c1nc(N)nc(N(c2ccccc2)c2ccccc2)n1	1	1.1	-7	2	0	10
COC(=O)c1cccc(S(=O)(=O)N2CCN(c3nc4ccccc4s3)CC2)c1	-10	1	-4	2	0	0
CCOc1ccccc1N1CCN(c2nc(N)c(C#N)c(CC#N)c2C#N)CC1	?	5.2*	1	?	19	-6
C=CCN(C1CCCCC1)S(=O)(=O)c1ccc2c(c1)oc(=O)n2C	?	2.4	-9	?	1	-11
COc1ccc(Cn2c(CCC(=O)Nc3ccc(CC#N)cc3)nc3cccnc32)cc1	-9	1.1	-2	-6	0	3
CCN1C(=O)c2cccc3c(NC(=O)c4ccc(S(=O)(=O)N(C)C)cc4)ccc1c23	-10	1.1	-4	6	1	-4
Cc1ccc(C2C3CSCC=C3C(C#N)=C(N)C2(C#N)C#N)cc1 (centres undefined)	?	8.8*	-4	?	40*	-25
Cc1[nH]n2c(=O)cc(-c3ccc([N+](=O)[O-])cc3)nc2c1-c1ccccc1	.	.	70*	.	.	47*
Cc1cccn2c(=O)c3cc(C(=O)N4c5ccccc5CC4C)n(C)c3nc12 (centres undefined)	?	2.7*	1	?	4	-4
CCCN1Cc2cccc(C(=O)Nc3ccc(OC)c(OC)c3)c2C1=O	6	1	-1	4	-1	0
COc1ccccc1N1CCN(C(=O)c2sc3nc(-c4ccccc4)cn3c2C)CC1	?	3.2*	-4	?	1	-10
CCSc1nc(O)c(C2OC(=O)c3c2ccc(OC)c3OC)c(=O)n1-c1ccccc1 (centres undefined)	14	0.96	34*	-7	-1	0
CCOc1ccc(/C(O)=C2/C(=O)C(=O)N(CC3CCCO3)C2c2ccc(C)o2)cc1 (centres undefined)	.	.	26	.	.	-6
COC(=O)c1[nH]c(C)c(/C(O)=C2\C(=O)C(=O)N(CCN3CCOCC3)C2c2cccs2)c1C (centres undefined)	-18	1.1	54*	-4	1	1
Nc1ccc(Nc2ccccc2N)cc1	?	5.2*	3	?	?	47*
c1ccc(CNc2ccc3c(c2)ncn3C2CCCCC2)nc1	8	1.1	5	4	-3	10

Source: PubChem (NMMLSC)
